Source: PubChem BioAssay (EPA / NIEHS)
The source made the active and inactive calls. Rule for the calls: active = hit-call score of the fitted dose curve at least 0.9, where 1 is the maximum; inactive = score below 0.9.

Read-out: Interleukin 6 (IL6), IL6 (gene 3569)
Assay: LTEA_HepaRG_IL6: Life Technologies and Expression Analysis (LTEA) Assay for Interleukin 6 (IL6) using HepaRG (AID 2283509)
Conditions: mRNA level, 48 h; actives raise or lower the signal
Summary of the method: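 Changes in IL6 mRNA, up or down relative to 0.5% DMSO controls, were derived from concentration-response curves in human HepaRG cells treated for 48 h at up to 100 uM, with ACTB, GAPDH and POLR2A as normalizers.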

Row | SMILES | outcome
1 | CC(C)NC(=O)N1CC(=O)N(c2cc(Cl)cc(Cl)c2)C1=O | inactive
2 | CCOP(=S)(OCC)Oc1nc(Cl)n(C(C)C)n1 | inactive
3 | CCCC(=NOCC)C1=C(O)CC(CC(C)SCC)CC1=O (centres undefined) | inactive
4 | COCC(=O)N(c1c(C)cccc1C)C(C)C(=O)OC (centres undefined) | inactive
5 | COP(=O)(OC)O/C(C)=C/C(=O)N(C)C | inactive
6 | CC1(C)C(C(=O)OC(C#N)c2cccc(Oc3ccccc3)c2)C1(C)C (centres undefined) | inactive
7 | CS(=O)(=O)c1ccc(C(=O)C2C(=O)CCCC2=O)c([N+](=O)[O-])c1 | inactive
8 | CCCCC(C#N)(Cn1cncn1)c1ccc(Cl)cc1 (centres undefined) | inactive
9 | CN=C=S | inactive
10 | Clc1cccc(C(Cl)(Cl)Cl)n1 | inactive
11 | CCNP(=S)(OC)O/C(C)=C/C(=O)OC(C)C (centres undefined) | inactive
12 | Cc1cnc(C2=NC(C)(C(C)C)C(=O)N2)c(C(=O)O)c1 (centres undefined) | inactive
13 | COc1cc(OC)nc(NC(=O)NS(=O)(=O)c2ncccc2OCC(F)(F)F)n1 | inactive

Read-out: Potassium channel subfamily K member 1 (KCNK1), KCNK1 (gene 3775)
Assay: LTEA_HepaRG_KCNK1: Life Technologies and Expression Analysis (LTEA) Assay for Potassium channel subfamily K member 1 (KCNK1) using HepaRG (AID 2283511)
Conditions: mRNA level, 48 h; actives raise or lower the signal
Summary of the method: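 Human HepaRG cultures receive test chemicals for 48 h in 0.5% DMSO, top concentration 100 uM with half-log dilutions. Induction or suppression of KCNK1 mRNA relative to DMSO is derived by bidirectional fitting of qRT-PCR data.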

Row | SMILES | outcome | AC50
14 | COc1cc(Cl)c(OC)cc1Cl | inactive | –
15 | N#CN=C1SCCN1Cc1ccc(Cl)nc1 | inactive | –
16 | COc1ccc(-c2ccccc2)cc1NNC(=O)OC(C)C | inactive | –
17 | C=CCOC(=O)C(C)(C)OC(=O)c1cc(-n2c(=O)cc(C(F)(F)F)n(C)c2=O)ccc1Cl | inactive | –
18 | COCc1cnc(C2=NC(C)(C(C)C)C(=O)N2)c(C(=O)O)c1 (centres undefined) | inactive | –
19 | CCOc1nc(C(Cl)(Cl)Cl)ns1 | – | 1.22 µM (active)
20 | Cc1nc(N(C)C)nc(OC(=O)N(C)C)c1C | inactive | –
21 | O=C(O)c1c(Cl)ccc2cc(Cl)cnc12 | inactive | –
22 | COC(=O)NC(=S)Nc1ccccc1NC(=S)NC(=O)OC | inactive | –
23 | CCC(C)n1c(=O)[nH]c(C)c(Br)c1=O (centres undefined) | inactive | –
24 | COP(=S)(OC)SCn1nnc2ccccc2c1=O | inactive | –
25 | CCCCC(O)(Cn1cncn1)c1ccc(Cl)cc1Cl (centres undefined) | – | 41.3 µM (active)
26 | Cc1cc(C)nc(Nc2ccccc2)n1 | inactive | –
27 | CCSC(=O)N1CCCCCC1 | inactive | –
28 | O=P(O)(O)CCCl | inactive | –
29 | CC(C)Oc1cccc(NC(=O)c2ccccc2C(F)(F)F)c1 | inactive | –
30 | CC(C)(C)C(=O)C(Oc1ccc(Cl)cc1)n1cncn1 (centres undefined) | inactive | –
31 | Nc1cnn(-c2ccccc2)c(=O)c1Cl | inactive | –

Row | SMILES | outcome | AC50
32 | CCN(CC)c1nc(C)cc(OP(=S)(OC)OC)n1 | inactive | –
33 | CCCN(CC)CC1COC2(CCC(C(C)(C)C)CC2)O1 (centres undefined) | inactive | –
34 | Nc1c(Cl)c(Cl)nc(C(=O)O)c1Cl | inactive | –
35 | CC(C)C1(C)N=C(c2ncccc2C(=O)O)NC1=O (centres undefined) | inactive | –
36 | COC(=O)N(C(=O)N1CO[C@@]2(C(=O)OC)Cc3cc(Cl)ccc3C2=N1)c1ccc(OC(F)(F)F)cc1 | inactive | –
37 | CC(C)NC(=O)N1CC(=O)N(c2cc(Cl)cc(Cl)c2)C1=O | inactive | –
38 | CCOP(=S)(OCC)Oc1nc(Cl)n(C(C)C)n1 | inactive | –
39 | CCCC(=NOCC)C1=C(O)CC(CC(C)SCC)CC1=O (centres undefined) | inactive | –
40 | COCC(=O)N(c1c(C)cccc1C)C(C)C(=O)OC (centres undefined) | inactive | –
41 | COP(=O)(OC)O/C(C)=C/C(=O)N(C)C | inactive | –
42 | CC1(C)C(C(=O)OC(C#N)c2cccc(Oc3ccccc3)c2)C1(C)C (centres undefined) | inactive | –
43 | CS(=O)(=O)c1ccc(C(=O)C2C(=O)CCCC2=O)c([N+](=O)[O-])c1 | inactive | –
44 | CCCCC(C#N)(Cn1cncn1)c1ccc(Cl)cc1 (centres undefined) | inactive | –
45 | CN=C=S | inactive | –
46 | Clc1cccc(C(Cl)(Cl)Cl)n1 | inactive | –
47 | CCNP(=S)(OC)O/C(C)=C/C(=O)OC(C)C (centres undefined) | inactive | –
48 | Cc1cnc(C2=NC(C)(C(C)C)C(=O)N2)c(C(=O)O)c1 (centres undefined) | inactive | –
49 | COc1cc(OC)nc(NC(=O)NS(=O)(=O)c2ncccc2OCC(F)(F)F)n1 | inactive | –

Read-out: Keratin 19 (KRT19), KRT19 (gene 3880)
Assay: LTEA_HepaRG_KRT19: Life Technologies and Expression Analysis (LTEA) Assay for Keratin 19 (KRT19) using HepaRG (AID 2283512)
Conditions: mRNA level, 48 h; actives raise or lower the signal
Summary of the method: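 HepaRG, 48 h chemical exposure, 8-pt half-log CRC from 100 uM, 0.5% DMSO vehicle, duplicates. Readout: TaqMan qRT-PCR of KRT19 mRNA, housekeeping-normalized (ACTB/GAPDH/POLR2A). Bidirectional fit vs DMSO baseline.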

Row | SMILES | outcome | AC50
50 | COc1cc(Cl)c(OC)cc1Cl | inactive | –
51 | N#CN=C1SCCN1Cc1ccc(Cl)nc1 | inactive | –
52 | COc1ccc(-c2ccccc2)cc1NNC(=O)OC(C)C | inactive | –
53 | C=CCOC(=O)C(C)(C)OC(=O)c1cc(-n2c(=O)cc(C(F)(F)F)n(C)c2=O)ccc1Cl | inactive | –
54 | COCc1cnc(C2=NC(C)(C(C)C)C(=O)N2)c(C(=O)O)c1 (centres undefined) | inactive | –
55 | CCOc1nc(C(Cl)(Cl)Cl)ns1 | inactive | –
56 | Cc1nc(N(C)C)nc(OC(=O)N(C)C)c1C | inactive | –
57 | O=C(O)c1c(Cl)ccc2cc(Cl)cnc12 | inactive | –
58 | COC(=O)NC(=S)Nc1ccccc1NC(=S)NC(=O)OC | inactive | –
59 | CCC(C)n1c(=O)[nH]c(C)c(Br)c1=O (centres undefined) | – | 11.8 µM (active)
60 | COP(=S)(OC)SCn1nnc2ccccc2c1=O | inactive | –
61 | CCCCC(O)(Cn1cncn1)c1ccc(Cl)cc1Cl (centres undefined) | inactive | –
62 | Cc1cc(C)nc(Nc2ccccc2)n1 | – | 18.7 µM (active)
63 | CCSC(=O)N1CCCCCC1 | inactive | –
64 | O=P(O)(O)CCCl | inactive | –
65 | CC(C)Oc1cccc(NC(=O)c2ccccc2C(F)(F)F)c1 | – | 34.1 µM (active)
66 | CC(C)(C)C(=O)C(Oc1ccc(Cl)cc1)n1cncn1 (centres undefined) | inactive | –
67 | Nc1cnn(-c2ccccc2)c(=O)c1Cl | inactive | –

Row | SMILES | outcome | AC50
68 | CCN(CC)c1nc(C)cc(OP(=S)(OC)OC)n1 | inactive | –
69 | CCCN(CC)CC1COC2(CCC(C(C)(C)C)CC2)O1 (centres undefined) | inactive | –
70 | Nc1c(Cl)c(Cl)nc(C(=O)O)c1Cl | inactive | –
71 | COC(=O)N(C(=O)N1CO[C@@]2(C(=O)OC)Cc3cc(Cl)ccc3C2=N1)c1ccc(OC(F)(F)F)cc1 | – | 16.9 µM (active)
72 | CC(C)NC(=O)N1CC(=O)N(c2cc(Cl)cc(Cl)c2)C1=O | – | 20.3 µM (active)
73 | CCOP(=S)(OCC)Oc1nc(Cl)n(C(C)C)n1 | inactive | –
74 | CCCC(=NOCC)C1=C(O)CC(CC(C)SCC)CC1=O (centres undefined) | inactive | –
75 | COCC(=O)N(c1c(C)cccc1C)C(C)C(=O)OC (centres undefined) | inactive | –
76 | COP(=O)(OC)O/C(C)=C/C(=O)N(C)C | inactive | –
77 | CC1(C)C(C(=O)OC(C#N)c2cccc(Oc3ccccc3)c2)C1(C)C (centres undefined) | inactive | –
78 | CS(=O)(=O)c1ccc(C(=O)C2C(=O)CCCC2=O)c([N+](=O)[O-])c1 | inactive | –
79 | CCCCC(C#N)(Cn1cncn1)c1ccc(Cl)cc1 (centres undefined) | inactive | –
80 | CN=C=S | inactive | –
81 | Clc1cccc(C(Cl)(Cl)Cl)n1 | inactive | –
82 | CCNP(=S)(OC)O/C(C)=C/C(=O)OC(C)C (centres undefined) | – | 50 µM (active)
83 | Cc1cnc(C2=NC(C)(C(C)C)C(=O)N2)c(C(=O)O)c1 (centres undefined) | inactive | –
84 | COc1cc(OC)nc(NC(=O)NS(=O)(=O)c2ncccc2OCC(F)(F)F)n1 | inactive | –
